This is part of a sample that, as a whole, favours compounds with a hit. Of some 83,000 tested, about 20% had one in any assay.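 Percent growth is the endpoint: 0 to 100 indicates growth inhibition (40 means 60% inhibition), 0 means no net growth, and negative values indicate cell death.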 A number with no mark means an inactive call. Activity calls are given as the source filed them. The calls were made as follows: active = growth percent below 10; inactive = the rest.
Each molecule was assayed on M14 melanoma (assay: NCI-60 one-dose screen, 48 h (100 = growth as untreated, 0 = no growth, -100 = all killed)). Settings: 10 µM unless noted.
`C=C1C(=O)O[C@@H]2C3C(=C(C)CC[C@@H]12)CC1O[C@]13C` (some centres not stated) gave a growth of 65.5% [6.75 µM]. For `COc1cccc(CNc2c3ccccc3nc3ccccc23)c1OC`, the growth was 34.5%. With `Nc1c(Cl)cc(/C=C2\C=Cc3ccccc32)cc1Cl` the growth was 105%. With `CSc1ccc2c3c(n(C[C@H](O)CO)c(=O)c2c1)-c1ccccc1C3=O` the growth was 52.2%. With `COc1cc(-c2ccc[nH]2)[nH]c1/C=C1\N=C(C)C(CC(=O)OCC(C)(C)C)=C1C` the growth was -86.3% (active). `Brc1ccc(Nc2nc(Nc3cnc4ccccc4c3)c3[nH]cnc3n2)cc1` showed a growth of 84.8%. Molecule `CS(=O)(=O)Nc1cc(-c2ccc3ncnc(Nc4ccc(F)c(Cl)c4)c3c2)ccc1Cl` has a growth of 46.8%. `CSc1ccc2c3c(n(CCCn4ccnc4)c(=O)c2c1)-c1ccccc1C3=O` gave a growth of 26.6%. In the case of `O=C(/C=C/c1cn(-c2ccccc2)nc1-c1ccccc1)CCC(=O)NO`, the growth is reported as 100%. `O=C(/C=C/c1ccccc1)c1cccc2ccccc12` was tested, and the growth was 86.7%. Molecule `CCOC(=O)/C=C1\S/C(=N\Nc2cc(=O)[nH]c3ccc(Br)cc23)N(c2ccccc2)C1=O` has a growth of 89.5%. `CC(=O)c1ccc(-n2cc(CN3CCN(c4cc5c(cc4F)c(=O)c(C(=O)O)cn5C4CC4)CC3)nn2)cc1` was tested, and the growth was 90.1%. `CS(=O)(=O)Nc1cc(-c2ccc3ncnc(Nc4ccc(OCc5ccccn5)c(Cl)c4)c3c2)cnc1Cl` was tested, and the growth was 30%. `COc1ccc2c(c1)c(-c1nc(-c3ccc4ccccc4c3)cs1)cn2C` showed a growth of 96.9%. For `CCOC(=O)c1c(C)nc2ccccc2c1/C=C/c1ccc(F)cc1`, the growth was 86.5%. `CC1(C)N=C(N)N=C(N)N1c1ccc(S(=O)(=O)Nc2nccs2)cc1` showed a growth of 99.6%. In the case of `COC(=O)c1sccc1-c1cc(O)c(C(=O)Nc2ccccc2)s1`, the growth is reported as 93.3%. In the case of `CCOC(=O)NC(=S)n1oc(=O)c2ccccc21`, the growth is reported as 104%. `O=C1CCC(C(=O)N/N=C/c2cc(F)ccc2F)N1` (configuration not stated) was tested, and the growth was 104%. `COc1ccccc1/C=C/C(=O)Nc1ccc(F)cc1` gave a growth of 96.7%. `COc1ccc(/C=N/Nc2c3ccccc3nc3ccccc23)cc1` was tested, and the growth was 106%. With `O=[N+]([O-])c1ccccc1Sc1ccccc1[N+](=O)[O-]` the growth was 100%. Work on `C[C@@H]1CN(c2cnc(C(=O)Nc3cc(F)cc4cccnc34)cn2)C[C@H](C)N1` yielded a growth of 73.9%. Work on `CC1(C)CC[C@]23CC[C@]4(C)[C@H](CC[C@@H]5[C@@]6(C)C/C(=C/O)C(=O)C(C)(C)[C@@H]6CC[C@]54C)[C@H]2[C@H]1OC3` yielded a growth of 103%. `c1cc(OCCCCCOc2cccc(-c3nc4ccccc4[nH]3)c2)cc(-c2nc3ccccc3[nH]2)c1` gave a growth of 20.1%. Molecule `O=CN1N=C(c2cccc(Nc3ccnc4cc(Cl)ccc34)c2)CC1c1ccc(Cl)cc1` (configuration not stated) has a growth of 21.7%. For `COc1ccc(/C=C2\c3cc(OC)c(OC)c(OC)c3CC[C@@H]2O)cc1F`, the growth was 5.42% (active).

From PubChem BioAssay (NCI)
